Rows were chosen to be rich in hits. Some 3.9% of all compounds tested hit in one or more screens of this group.
HT1080 IDH1KD tx: qHTS for induction of synthetic lethality in tumor cells producing 2HG: qHTS for the HT-1080-IDH1KD cell line; HT-1080 IDH1 knockdown viability, ATP luminescence, 48 h; AID 686971, 2013; Potency, µM (titrated, usually from 46.1 µM), for inactives: at the top dose activity, negative = toxicity, usual class: cytotoxic; 360,000 compounds, 2% hits;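 further: 0% = DMSO wells and -100% = cell-free medium wells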
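HT-1080-IDH1KD cells (IDH1 knocked down), 750/well in RPMI with 5% FBS, treated with compound 48 h at 37 degrees C. Viability by CellTiter-Glo luminescence, normalised to DMSO and no-cell wells; concentration-response curves classed.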
HepG2 tox: qHTS for Inhibitors of TGF-b: Cytotox Counterscreen. HepG2 CAGA-GFP viability, ATP luminescence, 18 h. Potency, µM (doses to about 46.1 µM), for inactives: at the highest dose activity change, negative = cytotoxicity, hits mostly cytotoxic. 410,000 compounds, 0.76% hits. AID 588856, 2011
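HepG2 CAGA-GFP cells (1000/well, DMEM with 1% FBS) received compound, then TGF-beta at 500 pg/mL final, and were incubated 18 hours at 37 degrees C. Viability was read by CellTiter-Glo luminescence. Media-only wells were set as complete cell-killing and DMSO as no toxicity.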
ATXN2 expr inh: Primary qHTS for Inhibitors of ATXN expression. HEK-293 ATXN2-luciferase reporter, luminescence, 24 h. Potency, µM (series often up to 57 µM), inactives show at the top dose activity change, negative = inhibition, hits mostly inhibitors. 360,000 compounds, 0.72% hits. AID 1745845, 2022; further: on the % scale 0 is the no-effect control and ±100 the full control effect; nearly all actives have a fitted effect of over 55% in size
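qHTS (up to 57 uM final) was run with 24 h compound exposure of reporter cells at 37 °C. Each well was multiplexed: SteadyGlo luminescence measured ATXN2-luciferase expression after a fluorogenic Gly-Phe-AFC viability readout (25 uM final).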
TGFb SMAD3 inh: qHTS for Inhibitors of TGF-b; HepG2 CAGA-GFP TGF-b/SMAD3 reporter, GFP fluorescence, 18 h; TGF-beta stimulated, 500 pg/mL final; Potency, µM (series often up to 46.1 µM), for the others: top-dose activity, negative = inhibition, most hits filed as inhibitors; 410,000 compounds, 1.2% hits; AID 588855, 2011; further: on the % scale 0 is the no-effect control and ±100 the full control effect; nearly all actives have a fitted effect of over 65% in size
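Read-out: total well GFP (ex488/em500-530) summed from mean per-cell fluorescence. Cells: HEPG2 CAGA-GFP, 1% FBS DMEM, 18 h at 37 degrees C with 500 pg/mL final TGF-beta. Unstimulated wells served as the full-inhibition control; stimulated DMSO wells = 0%.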
HT1080-NT tox: qHTS for induction of synthetic lethality in tumor cells producing 2HG: qHTS for the HT-1080-NT fibrosarcoma cell line; HT-1080-NT fibrosarcoma viability, CellTiter-Glo ATP luminescence, 48 h; Potency, µM (titrated, usually from 46.1 µM), for inactives: at the highest dose activity, negative = less viability, hits mostly cytotoxic; 360,000 compounds, 1.6% hits;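 further: NT is the 2HG producing partner of a matched IDH1 knockdown line; 0% = DMSO-treated cells and -100% = media-only wells without cells; nearly all actives have a fitted effect of over 55% in size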
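A 48-hour cytotoxicity screen used HT-1080-NT cells plated 2 hours before compound delivery. ATP-based CellTiter-Glo luminescence measured viability, normalized to DMSO and no-cell controls.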
ATXN viability: Viability Counterscreen for Primary qHTS for Inhibitors of ATXN expression. S2 cells (HEK-293 line with an ATXN2-luciferase reporter) viability, CellTiter-Fluor protease fluorescence, 24 h. Potency, µM (top dose mostly 56.7 µM), hits mostly cytotoxic. 400,000 compounds, 0.49% hits. AID 651635, 2014; further: nearly all actives have a fitted effect of over 40% in size
* hit, by the source's call; i = inactive; ? = inconclusive; . = no result given; ! = not active in a repeat; [ ] = remark or other dose. The call rests on the fitted dose curve; in most records, active means well fitted curve in the direction sought with a large enough effect; inconclusive means small, poorly fitted or top-dose-only effect, or another doubt; inactive means no such curve, though single readings can be large; an effect the other way counts as inactive or inconclusive. Potency means the concentration at half of the fitted maximal effect.

SMILES | HT1080 IDH1KD tx | HepG2 tox | ATXN2 expr inh | TGFb SMAD3 inh | HT1080-NT tox | ATXN viability
COC(=O)c1ccc(OCC2c3cc(OC)c(OC)cc3CCN2C(=O)c2cccc(C)c2)cc1 (configuration not stated) | . | -15% | ? | ? | . | i
O=C(N/N=C/c1cc(Br)ccc1O)c1ccncc1 | ? | -43% | 2.8µM* | ? | ? | i
CCOc1ccc(-c2nonc2NC(=O)c2oc3ccc(F)cc3c2C)cc1 | . | -16% | -16% | ? | . | ?
Cc1ccc(Nc2nnc(-c3ccc(C)c(S(N)(=O)=O)c3)c3ccccc23)cc1 | . | 8% | -26% | 10µM* | . | i
COCC(C)n1c(C)cc(C(=O)CN2c3cccc4cccc(c34)S2(=O)=O)c1C (configuration not stated) | 1% | -24% | 3% | -1% | 0% | i
CCCCCCCCCCCCCCCC[n+]1ccc(/C=N/O)cc1 | 23µM* | -113% | ? | ? | 21µM* | ?
COc1cc(OC)c2c(-c3cccc(-c4ccc(O)cc4)c3)cc(=O)oc2c1 | ? | -19% | ? | ? | ? | i
CC1CC(C)CN(CCCNC(=O)c2cc3c(s2)-c2ccccc2OC3)C1 (configuration not stated) | 18µM* | -82% | 25µM* | ? | 18µM* | ?
C[C@H]1O[C@H](O[C@H]2[C@H](O)[C@@H](O)[C@@H](O[C@H]3[C@H](O)[C@@H](O)C(O)O[C@H]3CO)O[C@H]2CO)[C@H](O)[C@@H](O)[C@H]1N[C@H]1C=C(CO)[C@@H](O)[C@H](O)[C@@H]1O (some centres not stated) | . | . | 13% | . | . | .
O=C(O)c1[nH]n(-c2ccc(S(=O)(=O)O)cc2)c(=O)c1N=Nc1ccc(S(=O)(=O)O)cc1 | . | 4% | -7% | 4% | . | ?
Cc1ccc(CN2C(=O)C3(c4ccccc42)N(c2cccc(C(F)(F)F)c2)C(=O)CS3(=O)=O)cc1 (configuration not stated) | . | -24% | -14% | 2% | . | i
COc1ccccc1-c1cc(C(=O)Nc2cc(OC)c(OC)c(OC)c2)no1 | . | -16% | -12% | 27% | . | ?
COc1ccc(C)cc1Nc1n[n+](-c2ccccc2)c(-c2ccc(SC)cc2)s1 | 18µM* | -20% | -10% | -20% | ? | i
Cc1ccc(NC(=O)C2(C)CCN2C(=O)Cc2ccc(C(C)(C)C)cc2)cc1C (configuration not stated) | ? | -45% | -30% | ? | 18µM* | ?
CC(C)C[C@@H](CN1CCC[C@H]1CN1C(=O)C(=O)NC[C@@H]1Cc1ccccc1)N1C[C@H](Cc2ccc(O)cc2)N(CC2CCCCCC2)C(=O)C1=O | 18µM* | . | ? | . | 23µM* | ?
CCOc1ccc(-c2nc(CSCC(=O)N3CCN(c4cccc(OC)c4)CC3)c(C)o2)cc1 | -9% | -20% | ? | -8% | -10% | ?
CCOC(=O)[C@H](CCc1ccccc1)N[C@H]1CCc2ccccc2N(CC(=O)O)C1=O | -1% | 12% | 24µM*! | 9% | 19% | 35µM*!
COc1ccccc1C1CN(Cc2c(C)nn(C)c2Cl)Cc2ccccc2O1 (configuration not stated) | . | . | . | . | . | i
Cc1c(N2C(=O)/C(=C\C3CC=CCC3)SC2=S)c(=O)n(-c2ccccc2)n1C (configuration not stated) | 18µM* | -26% | -7% | -3% | ? | ?
Cc1ccnc(NC(c2ccccc2F)c2ccc3cccnc3c2O)c1 (configuration not stated) | . | -30% | ? | ? | . | i
O=C(CSc1nnc(-c2ccc3c(c2)OCO3)o1)Oc1ccccc1 | . | 1% | . | ? | . | .
CCc1cccc(NC(=O)CCS(=O)(=O)c2cc(Br)cc3c2N(C(C)=O)CC3)c1 | . | 3% | -3% | -21% | . | i
Cc1ccc(-c2nnc(Nc3ccc(CC(N)=O)cc3)c3ccccc23)cc1S(N)(=O)=O | 16% | -33% | -1% | ? | 23% | i
CCC1=C(c2ccc(C)cc2)S(=O)(=O)N=C1N1CCC(C(=O)NCCc2ccc(Cl)cc2)CC1 | . | -22% | . | 13µM* | . | .
c1cncc(-c2nc(NCCCN3CCOCC3)c3c4c(sc3n2)CCC4)c1 | ? | -2% | . | -29% | 18µM* | i
SMILES | HT1080 IDH1KD tx | HepG2 tox | ATXN2 expr inh | TGFb SMAD3 inh | HT1080-NT tox | ATXN viability
COc1cc(OC)nc(Nc2nc(C(N)Cc3ccccc3)cs2)n1 (configuration not stated) | ? | -63% | -10% | ? | ? | i
O=Cc1cc2ccccc2nc1SCc1ccc(Cl)cc1 | 7.3µM* | -12% | -21% | 0% | 5.2µM* | ?
Cc1cc(C)c(S(=O)(=O)/N=C2\C=C(NS(=O)(=O)c3ccccc3)C(=O)c3ccccc32)c(C)c1 | -7% | 0% | -5% | -1% | -6% | ?
COc1ccc(S(=O)(=O)N(CC(=O)NC(C)c2ccccc2)c2ccc(C)cc2)cc1OC (configuration not stated) | . | 22µM* | ? | ? | . | 22µM*
O=c1[nH]c(-c2ccc(C(F)(F)F)cc2)nc2c1CSCC2 | . | . | 13% | . | . | .
O=c1cc(-c2ccccc2)[nH]c2ccc(F)cc12 | 2.3µM* | -1% | 5% | ? | ? | i
O=C(Cn1cnnn1)N[C@@H]1C(=O)N2C(C(=O)O)=C(CSc3nncs3)CS[C@H]12 | . | . | . | . | . | i
Cc1ccc(OCCn2cc(C(=S)N3CCCC3)c3ccccc32)cc1C | 7.3µM* | 16µM* | -15% | -18% | ? | ?
COc1cccc(Cn2c(CNC(=O)CCc3ccccc3)nc3cccnc32)c1 | . | -20% | . | -19% | . | .
COc1ccc(N(C)C(=O)c2cn(CC(C)C)c(=O)c3cc(OC)c(OC)cc23)c(OC)c1 | -1% | 7.1µM* | -15% | 0% | -4% | i
CC1(C)C[C@H]2C3=CCC4[C@@]5(C)CC[C@H](O[C@@H]6O[C@H](C(=O)O)[C@@H](O)[C@H](O)[C@H]6O)[C@@](C)(CO)C5CC[C@@]4(C)[C@]3(C)C[C@H](O)[C@@]2(CO)[C@@H](O)[C@@H]1O (some centres not stated) | 13% | -3% | 16% | 2% | 10% | i
COc1cccc(CN2CC34CC(c5ccc(C(C)=O)cc5)C(CC3S2(=O)=O)O4)c1 (configuration not stated) | . | -12% | . | 0% | . | .

Compound activity as filed in PubChem.
